Results on eleven molecules are retold here after PubChem BioAssay.

Assay [1] can be described thus: HepG2 liver cancer cell viability effects, profiling panel, resazurin fluorescence, 24 h, PK04 Diversity Set (AID 1172). Further: test concentration not given here. The settings on record: higher = more signal. (The colour change of resazurin is a common sign of viable cells or microbes.)
Assay [2] in a line: basal S. cerevisiae growth modulation, no modifier, primary screen, OD600, strain BY4716, 24 h, basal condition (AID 1173). The settings on record: OD600, 24 h, higher = more signal, called active from +8 up or from −8 down.
Assay [3] in a line: MM1S myeloma cell viability, profiling panel, resazurin fluorescence, basal, 24 h, PK04 Diversity Set (AID 1174). Further: test concentration not given here. The settings on record: higher = more signal, called active from +8 up or from −8 down.
Assay [4] addresses Dihydroorotate dehydrogenase (quinone), mitochondrial (Plasmodium falciparum (isolate 3D7)) (UniProt Q08210). Description: PfDHODH enzyme inhibitors, primary screen, biochemical, C-terminal His tag, absorbance 600 nm (AID 1175).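 Further: recombinant parasite enzyme with a five histidine tag at its C terminus; test concentration not given here.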 The settings on record: DCIP absorbance 600 nm, higher = more signal, called active from +8 up or from −8 down.
Assay [5] can be described thus: P. aeruginosa biofilm formation inhibitors, primary screen, strain PAO1, LB-PBS medium, absorbance 600 nm (AID 1176). Further: test concentration not given here. The settings on record: P. aeruginosa PAO1 growth/biofilm, A600, 12 h; higher = more signal.
The nature of assay [6]: S. cerevisiae RM11-1a growth modifiers, primary screen, strain RM11-1a, OD600, basal, 24 h (AID 1177).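 Further: cultures grown under basal conditions with no added stressor; test concentration not given here.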 The settings on record: OD600, 24 h, higher = more signal, called active from +8 up or from −8 down.
Assay [7] in a line: E. coli acrAB mutant growth effects, primary screen, E. coli filamentation inducers, strain DRC39, OD650, 24 h (AID 1178).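 Further: growth measured as culture turbidity by optical density at 650 nm; test concentration not given here.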 The settings on record: higher = more signal, called active from +8 up or from −8 down.
The nature of assay [8]: E. coli acrAB mutant growth effects, primary screen, E. coli filamentation inducers, strain DRC39, OD650, 48 h (AID 1179).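 Further: screen aims at cell division blockers that make cells filament.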 The settings on record: E. coli DRC39 delta-acrAB growth, higher = more signal, called active from +8 up or from −8 down.
The nature of assay [9]: RPMI8226 myeloma cell viability, profiling panel, resazurin fluorescence, basal, 24 h, PK04 Diversity Set (AID 1180).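 Further: RPMI8826 multiple myeloma cell line at 5000 cells per well; test concentration not given here.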 The settings on record: higher = more signal.
In assay [10] the target is E3 ubiquitin-protein ligase XIAP (Homo sapiens) (UniProt P98170). In words: XIAP binders, primary screen, biophysical, small-molecule microarray, fluorescence 635 nm (AID 1181).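 Further: score merges 667 nm emission and signal to noise over triplicate slides.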 The settings on record: small-molecule microarray binding, higher = more signal.

Active and inactive are the calls of the source. Unless noted, how the calls were made is not given here.

Sequence of E3 ubiquitin-protein ligase XIAP (Homo sapiens) (P98170 whole entry, looked up): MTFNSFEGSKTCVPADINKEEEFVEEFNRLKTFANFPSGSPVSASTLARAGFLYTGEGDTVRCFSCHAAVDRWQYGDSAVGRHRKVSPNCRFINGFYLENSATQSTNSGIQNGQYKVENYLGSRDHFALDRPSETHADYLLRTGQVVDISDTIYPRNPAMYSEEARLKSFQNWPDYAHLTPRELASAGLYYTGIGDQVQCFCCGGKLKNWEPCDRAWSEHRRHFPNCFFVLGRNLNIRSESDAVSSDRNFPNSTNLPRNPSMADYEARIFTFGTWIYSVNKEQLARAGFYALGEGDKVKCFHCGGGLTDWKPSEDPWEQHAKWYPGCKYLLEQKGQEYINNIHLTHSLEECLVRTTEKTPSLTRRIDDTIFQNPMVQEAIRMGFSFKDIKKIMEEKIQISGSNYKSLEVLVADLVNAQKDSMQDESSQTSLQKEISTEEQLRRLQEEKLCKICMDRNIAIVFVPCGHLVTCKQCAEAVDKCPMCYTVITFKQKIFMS
Sequence of Dihydroorotate dehydrogenase (quinone), mitochondrial (Plasmodium falciparum (isolate 3D7)) (Q08210 whole entry, looked up): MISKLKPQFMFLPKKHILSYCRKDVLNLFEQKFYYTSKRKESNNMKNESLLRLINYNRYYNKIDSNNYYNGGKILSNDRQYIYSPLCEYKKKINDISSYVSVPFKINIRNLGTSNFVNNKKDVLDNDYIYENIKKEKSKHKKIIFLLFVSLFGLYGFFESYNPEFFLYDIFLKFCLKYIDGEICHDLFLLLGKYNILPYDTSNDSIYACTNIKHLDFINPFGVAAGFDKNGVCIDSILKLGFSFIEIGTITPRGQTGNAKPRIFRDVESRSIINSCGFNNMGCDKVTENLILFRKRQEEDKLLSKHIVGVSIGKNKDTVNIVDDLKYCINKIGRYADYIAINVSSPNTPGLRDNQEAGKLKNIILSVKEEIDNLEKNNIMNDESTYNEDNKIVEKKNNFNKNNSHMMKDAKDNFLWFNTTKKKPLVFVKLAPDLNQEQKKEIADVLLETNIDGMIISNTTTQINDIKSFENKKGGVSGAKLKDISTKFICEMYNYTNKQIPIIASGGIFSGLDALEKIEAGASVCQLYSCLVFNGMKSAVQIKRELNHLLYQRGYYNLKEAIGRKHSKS

For `CC(C)(C)N1CC=CC23O[C@@H]4/C=C\CCCOC(=O)C4[C@H]2C(=O)N(CCO)[C@@H]3C1=O` (stereo not given in full), the z-score in assay [1] was -0.636; in [2], 0.0998 (inactive); in assay [3], -0.0023 (inactive); in assay [5], 0.18 (inactive); in assay [6], 0.338 (inactive); in assay [7] it was -0.599 (inactive). The z-score in assay [8] was -0.814 (inactive); in [9] it was -0.053. Moreover, the composite z-score in assay [4] was -0.252 (inactive); in [10], -0.142.

`C=CC[C@@]1(C(=O)NCC(O)CO)N=C(c2ccc(OCCCO)cc2)O[C@@H]1c1ccccc1N=[N+]=[N-]` (stereo not given in full): the z-score in assay [1] is 0.896; in assay [2], -0.965 (inactive); in assay [3] it was -0.12 (inactive); in assay [5] it was -0.0709 (inactive); in [6], 0.0157 (inactive); in assay [7], 1.69 (inactive). The figures for the z-score in assay [8] and in assay [9] were 1.29 (inactive) and -0.274, respectively. For the same molecule, the composite z-score was -0.269 (inactive) in assay [4] and 0.0049 in [10].

As to `COc1ccc(CCN2C(=O)[C@@]3(Cc4ccccc42)c2ccccc2C(=O)N(Cc2ccccc2Cl)[C@H]3c2ccc(CO)cc2)cc1`, the z-score in [1] was -0.349; in [2], -0.542 (inactive); in assay [3], 0.249 (inactive); in assay [5], 1.57 (inactive); in [6] it was 0.215 (inactive); in [7], 0.157 (inactive). Besides, the z-score is 0.353 (inactive) in [8] and 0.314 in assay [9]. For the same molecule, the composite z-score in [4] is -6.31 (inactive); in assay [10], -0.142.

Take `O=C1C2C=CC(C(O)c3ccc(B(O)O)cc3)N(Nc3ccccc3)C2C(=O)N1c1ccccc1` (stereo not given): the z-score in [1] is -1.28; in assay [2], -0.841 (inactive); in [3], -1.35 (inactive); in assay [5] it was 0.546 (inactive); in assay [6], 0.0003 (inactive); in assay [7], 0.17 (inactive). Besides, the z-score was -0.346 (inactive) in [8] and -1.59 in assay [9]. Besides, the composite z-score in [4] was -0.395 (inactive); in assay [10], 0.0623.

As for `COCCCNC(=O)[C@@]1(C)c2ccccc2C(=O)N(Cc2cc(C(F)(F)F)cc(C(F)(F)F)c2)[C@H]1c1ccc(CO)cc1`, the z-score was -0.063 in assay [1]; -0.0384 (inactive) in assay [2]; 0.186 (inactive) in [3]; 0.127 (inactive) in assay [5]; 0.429 (inactive) in assay [6]; 0.534 (inactive) in assay [7]. In addition, the z-score in assay [8] was 1.3 (inactive); in assay [9] it was 0.394. For the same molecule, the values for the composite z-score in assay [4] and in [10] were 1.03 (inactive) and -0.204, respectively.

For `CCCCCN1CC=CC23O[C@@H]4/C=C\CCCOC(=O)C4[C@H]2C(=O)N(CCCCCCO)[C@@H]3C1=O` (stereo not given in full), the z-score in [1] is 0.239; in assay [2], -2.73 (inactive); in [3] it was 0.972 (inactive); in assay [5], 1.45 (inactive); in [6] it was -3.12 (inactive); in assay [7], 0.758 (inactive). The z-score was 0.868 (inactive) in assay [8] and 1.42 in assay [9]. The composite z-score in assay [4] is -2.25 (inactive); in assay [10] it was 0.147.

As for `N#Cc1ccc(NN2C(C(O)c3cccs3)C=CC3C(=O)N(c4ccccc4)C(=O)C32)cc1` (stereo not given), the z-score was -0.375 in [1]; -1.97 (inactive) in assay [2]; 0.0171 (inactive) in [3]; 1.08 (inactive) in [5]; -1.59 (inactive) in assay [6]; 0.766 (inactive) in assay [7]. The z-score in [8] is 1.36 (inactive); in assay [9], 0.131. The results for the composite z-score in assay [4] and in assay [10] were -1.41 (inactive) and -0.126, respectively.

In the case of `C=CCC(OC(C)=O)[C@@H]1[C@@H](N(Cc2ccc(-c3cccc(C(F)(F)F)c3)o2)C(=O)c2ccc(C)cc2)c2cc(OCCCO)ccc2N1C(=O)c1ccc(-c2ccccc2)cc1` (stereo not given in full), the z-score in assay [1] was 0.0024; in assay [2] it was -0.15 (inactive); in assay [3] it was -0.936 (inactive); in assay [5], 0.477 (inactive); in assay [6], 0.677 (inactive); in assay [7], -0.456 (inactive). Also, the z-score in [8] was 0.0289 (inactive); in assay [9] it was 0.525. For the same molecule, the composite z-score in assay [4] was -0.23 (inactive); in assay [10], -0.127.

For the molecule `C=C[C@@H](COC(C)=O)N(Cc1ccccc1[N+](=O)[O-])S(=O)(=O)c1ccc(Br)cc1`, the z-score in assay [1] is -0.798; in [2], -2.24 (inactive); in assay [3] it was -0.504 (inactive); in assay [5], -0.0963 (inactive); in assay [6], -2.34 (inactive); in [7] it was 1.47 (inactive). Moreover, the z-score in assay [8] is 0.911 (inactive); in [9], 0.0192. The composite z-score in assay [4] was -2.79 (inactive); in assay [10] it was 0.183.

For the molecule `CCCCC(O)C1C=CC2C(=O)N(C3CCCCC3)C(=O)C2N1Nc1ccc(OC)cc1` (stereo not given), the z-score in assay [1] was -0.414; in assay [2], -2.57 (inactive); in [3], -0.496 (inactive); in assay [5] it was 0.89 (inactive); in assay [6], 0.669 (inactive); in [7], -1.01 (inactive). Also, the z-score was -0.584 (inactive) in assay [8] and -0.369 in assay [9]. Further, the composite z-score in [4] was 1.12 (inactive); in assay [10], 0.0617.

In the case of `COc1cc2c(cc1O)C(C)N(Cc1cccc(OC(F)(F)F)c1)CC2` (stereo not given), the z-score in assay [1] was 0.177; in assay [2], -0.713 (inactive); in assay [3], -1.33 (inactive); in assay [5], -0.255 (inactive); in assay [6], 0.279 (inactive); in [7], 0.506 (inactive). The z-score in assay [8] is 0.324 (inactive); in assay [9], -0.622. Moreover, the composite z-score in assay [4] was -1.44 (inactive); in [10], 0.427.
